Shown are actives, neighbours in structure and some others; about 3.4% of the full set was active somewhere.
HIF-2a block – inhibitors of HIF-2a | 786-0 RCC cells HIF-2a reporter, luciferase luminescence, overnight | inhibition, % at 18.8 µM | 360,000 compounds, 0.72% hits;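 active = inhibition of the luminescence signal of 40% or more relative to plate controls, in a single-dose primary screen at 18.75 µM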
TROY NFkB inh – inhibitors of TROY-dependent NF-kB signaling | Q293 LMP1-TROYcd NF-kB luciferase reporter, 4 h | inhibition, % at 10 µM | 360,000 compounds, 0.98% hits | AID 1347056;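 active = compounds whose plate-normalised and pattern-corrected inhibition of the luciferase reporter signal at the single screening dose is 50% or more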
MITF TRPM1 inh – inhibitors of MITF-driven TRPM1 promoter in melanoma cells. 330,000 compounds, 0.83% hits. AID 488899. SK-MEL-5 TRPM1 promoter luciferase, 24 h. inhibition, % at 12.5 µM;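 active = mean inhibition across replicates of 60% or more, whatever share of single replicates reaches that level; inconclusive = some that reach 60%, reason not given; inactive = mean inhibition across replicates below 60%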
Shn3 inh set2 – Schnurri-3 reporter inhibition in Clone20 osteoblasts | inhibition, % at 12.5 µM | Clone20 osteoblast Shn3 3'UTR firefly luciferase, 24 h | 360,000 compounds, 0.52% hits;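 active = mean inhibition of at least 75% with every replicate also reaching 75%; inconclusive = mean inhibition at least 75% but some replicate below; inactive = mean inhibition below 75%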;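 also: 0% = median of neutral control wells and 100% = pilot-screen positive control compound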
EBV LMP1 NFkB – Epstein-Barr LMP1 NF-kappaB reporter inhibition; AID 504558; inhibition, % at 12.5 µM; LMP1-induced NF-kappaB luciferase reporter cells, luminescence; 350,000 compounds, 0.69% hits; in the data active = inhibition above about 41%; inconclusive = no clear call, values can overlap the other calls;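 also: 0% = neutral control wells and 100% = reference inhibitor control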
TWEAK-Fn14 inh – inhibitors of TWEAK-Fn14 interaction signaling. TWEAK-stimulated Fn14 reporter cells, luciferase luminescence, 8 h. inhibition, % at 10 µM. 360,000 compounds, 2% hits. AID 1159606; in the data active = inhibition above about 50%
Mdm2 MdmX conf – Mdm2/MdmX (human) interaction inhibition, confirmed. shares compounds with HIF-2a block. SaOS-2 split-luciferase Mdm2/MdmX complementation, luminescence. inhibition, % at 8 µM. 740 compounds, 99% hits. AID 504601;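 active = mean inhibition of the luminescence signal across two replicates at or above 26 percent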
Target sequence (O15151 whole entry, looked up): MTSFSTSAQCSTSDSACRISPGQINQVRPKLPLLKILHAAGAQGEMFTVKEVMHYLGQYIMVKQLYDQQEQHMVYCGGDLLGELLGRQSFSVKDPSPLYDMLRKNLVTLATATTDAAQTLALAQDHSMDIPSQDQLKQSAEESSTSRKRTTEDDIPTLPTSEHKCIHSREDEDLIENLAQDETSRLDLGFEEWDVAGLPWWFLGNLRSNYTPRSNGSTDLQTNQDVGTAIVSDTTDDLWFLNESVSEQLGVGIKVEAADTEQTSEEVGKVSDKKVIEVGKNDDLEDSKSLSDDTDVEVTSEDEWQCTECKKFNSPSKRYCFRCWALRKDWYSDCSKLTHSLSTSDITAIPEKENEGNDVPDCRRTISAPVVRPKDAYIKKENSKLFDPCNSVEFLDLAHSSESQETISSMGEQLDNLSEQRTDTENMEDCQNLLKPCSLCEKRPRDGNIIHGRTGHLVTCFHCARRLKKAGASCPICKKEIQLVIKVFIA
Target sequence (Q00987 whole entry, looked up): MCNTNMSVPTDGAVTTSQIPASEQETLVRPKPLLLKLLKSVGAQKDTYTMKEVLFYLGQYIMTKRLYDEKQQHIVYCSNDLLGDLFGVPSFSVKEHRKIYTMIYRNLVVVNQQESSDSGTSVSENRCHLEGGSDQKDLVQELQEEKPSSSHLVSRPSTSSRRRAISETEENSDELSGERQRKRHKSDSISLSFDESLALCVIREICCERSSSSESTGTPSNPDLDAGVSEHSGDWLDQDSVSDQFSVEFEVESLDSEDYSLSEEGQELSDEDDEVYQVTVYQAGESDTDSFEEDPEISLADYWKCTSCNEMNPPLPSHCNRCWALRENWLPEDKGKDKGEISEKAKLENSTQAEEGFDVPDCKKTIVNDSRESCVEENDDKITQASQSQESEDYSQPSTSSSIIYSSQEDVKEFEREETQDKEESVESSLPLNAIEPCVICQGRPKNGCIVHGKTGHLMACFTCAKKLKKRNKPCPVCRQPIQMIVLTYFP
HIF-2a conf – confirmation of HIF-2a inhibitors; shares compounds with HIF-2a block; 786-0 RCC cells, HIF-2a luciferase reporter luminescence, overnight; inhibition, % at 18.8 µM; 1,800 compounds, 56% hits; AID 651580;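 active = mean inhibition across four replicates of at least 40 percent at the single tested concentration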
HIF-1a counter – counter-screen for HIF-2a inhibitors: HIF-1a inhibition in MiaPaCa-2 cells. shares compounds with HIF-2a block. inhibition, % at 18.8 µM. 1,800 compounds, 72% hits. MiaPaCa-2 HIF-1a luciferase reporter, desferoxamine, overnight;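 active = mean inhibition of the reporter signal across four replicates at the single tested dose of 50% or more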
* = called active by the depositor; ? = inconclusive; / = no result shown.

SMILES	HIF-2a block	TROY NFkB inh	MITF TRPM1 inh	Shn3 inh set2	EBV LMP1 NFkB	TWEAK-Fn14 inh	HIF-2a conf	HIF-1a counter	others
Brc1cc(Br)c2ncnc(N3CCCCC3)c2c1	54*	8	51	15	13	22	25	88*
COc1ccc(CS(=O)(=O)/C(Cl)=C(/Cl)C(=O)Nc2ccc(OC)nc2)cc1	93*	80*	94*	98*	91*	99*	/	/	Mdm2 MdmX conf=103*
COC(=O)c1cc(=O)c2c(ccc3oc(=O)ccc32)[nH]1	7	-15	/	5	/	2	/	/
O=C1Nc2cccnc2N(C(=O)CCl)c2ccccc21	42*	-4	43	18	-52	30	9	5
CCC(C)(C)c1ccc(OCCCC[n+]2ccc(C)cc2)c(C(C)(C)CC)c1	/	/	/	/	/	/	/	/	Mdm2 MdmX conf=102*
CC(C)C[C@H](NC(=O)OC(C)(C)C)c1nnc(SCc2ccccc2)o1	16	12	-2	4	-10	10	/	/
COc1ccc(/C=N/NC(=O)c2cccc(NC(=O)c3ccccc3Cl)c2)c(OC)c1	-34	-49	7	-13	0	-63	/	/
COc1cc(CNC[C@H]2O[C@@H](n3cc(C)c(=O)[nH]c3=O)C[C@@H]2O)ccc1OCc1cccc(Cl)c1	7	-9	/	-5	2	6	/	/
C[C@H]1CN([C@@H](C)CO)C(=O)CCCn2nncc2CO[C@H]1CN(C)C(=O)c1ccccc1	-3	3	/	-29	4	4	/	/
O=c1cc(-c2c(F)c(F)c(F)c(F)c2F)oc2ccccc12	62*	66*	33	69	-12	6	33	80*
ClC(Cl)(Cl)C1=NCc2nnn(Cc3ccccc3)c2N1	11	5	/	7	/	5	/	/
COc1ccc(S(=O)(=O)N2CCC(C(=O)NCCC(=O)Nc3cccc(Cl)c3)CC2)cc1	9	6	13	28	15	7	/	/
CCCCN(c1nc2ccccc2nc1Cl)S(=O)(=O)c1ccc(C)cc1	19	7	9	?	-2	17	/	/
COc1ccc(-c2cc(C(F)(F)F)nc(S(C)(=O)=O)n2)cc1	89*	47	61*	95*	7	53*	30	103*	Mdm2 MdmX conf=102*
NS(=O)(=O)c1ccc(N2N=C(c3ccccc3)CC2c2ccccc2Br)cc1 (stereo not drawn)	-3	26	-1	1	7	12	/	/
Cc1ccc(C)c(N2CCN(C(=O)c3ccc(CS(=O)Cc4ccc(Cl)cc4)o3)CC2)c1 (stereo not drawn)	14	27	13	-16	10	17	/	/
CC1=CC(=O)C(C(C)=Nc2cccc(Cl)c2)C(=O)O1 (stereo not drawn)	3	8	-4	6	-1	0	/	/
O=c1c2c3nc4ccccc4nc3n(Cc3ccccc3)c2ncn1Cc1ccco1	44*	20	4	45	8	21	-2	78*
COc1cc(NC(=O)c2cc3c(C)nc4ccccc4c3o2)cc(OC)c1OC	-11	0	-6	17	-3	12	/	/
COc1ccc(-c2[nH]ncc2-c2ccc3c(c2)OCCO3)c(O)c1	25	61*	4	11	64*	78*	/	/	Mdm2 MdmX conf=96*
COc1cc(C(C[N+](=O)[O-])c2c(-c3ccccc3)cc3ccccn23)cc(OC)c1OC (stereo not drawn)	43*	-12	12	18	9	2	-38	68*
COCCn1c(C)cc(C(=O)CSc2nnc(C)s2)c1C	70*	13	67*	70	74*	91*	84*	37
COc1ccccc1Cn1c(C)c(C(=O)NCc2ccco2)sc1=O	-14	-4	/	6	/	10	/	/
COc1ccc2cc3c(N)nn(C(=O)c4ccc(Cl)c([N+](=O)[O-])c4)c3nc2c1	1	22	-1	10	19	55*	/	/	Mdm2 MdmX conf=96*
COc1ccc2nc(-c3ccc(N)cc3)[nH]c2c1	70*	-3	32	23	16	21	80*	17
SMILES	HIF-2a block	TROY NFkB inh	MITF TRPM1 inh	Shn3 inh set2	EBV LMP1 NFkB	TWEAK-Fn14 inh	HIF-2a conf	HIF-1a counter	others
CCOC(=O)/C(=C\c1ccccc1)C(=O)c1cc(C(C)=O)c(Nc2ccccc2)s1	95*	34	56	98*	53*	70*	88*	107*
CC(=O)c1ccc(-c2ccc(C(=O)Nc3nc(-c4ccccn4)cs3)o2)cc1	-69	1	4	37	3	-5	/	/	Mdm2 MdmX conf=99*
COc1cccc(NC(=O)/C=C/c2ccccc2[N+](=O)[O-])c1	-236	-68	-52	-90	-28	-14	/	/
COc1ccc([N+](=O)[O-])cc1NC(=O)c1ccc(N2C(=O)CCC2=O)cc1	14	7	-9	-8	-2	-9	/	/
CCN(CC(=O)Nc1cccc(Br)c1)Cc1nc2ccccc2c(=O)[nH]1	42*	8	-8	11	-7	-28	6	26
O=C(NCCc1ccccc1)c1cccnc1	-142	-21	-44	-30	-10	7	/	/
Cc1cc(NC(=O)c2ccc([N+](=O)[O-])o2)ccc1NC(=O)c1ccco1	47*	-13	77*	-6	-27	-2	21	96*
COc1ccc(S(=O)(=O)n2nc(-c3cc(OC)c(OC)c(OC)c3)cc2N)cc1OC	8	4	8	-6	-1	2	/	/
CCOC(=O)c1c(NC(=O)/C=C/C(=O)O)sc(C)c1-c1ccc(C(C)(C)C)cc1	-21	90*	35	57	-31	98*	/	/	Mdm2 MdmX conf=103*
COc1cc(N2CCCC2)c(OC)cc1/C=C(/C#N)c1cccc(F)c1	-37	-5	-14	3	0	-11	/	/
CCOc1ccc(CCNC(=O)COC(=O)/C=C/c2ccccc2OC)cc1OCC	5	16	-6	-3	4	-18	/	/
Cc1ccc(C(=O)Nc2ccc(N3CCCCC3)cc2)cc1	-229	-36	-101	-104	-28	13	/	/
O=C1C=CC(=O)N1CCNc1ncc(C(F)(F)F)cc1Cl	35	8	27	86*	24	11	/	/	Mdm2 MdmX conf=103*
O=C(Nc1sc2c(c1C(=O)O)CCC2)c1ccccc1Cl	68*	17	-9	7	-7	23	97*	-25
CCN(CC)CCNC(=O)C(Cl)=C1C(Cl)=C(Cl)C(Cl)=C1Cl	67*	9	13	32	-68	28	31	61*

Screening data deposited in PubChem BioAssay by several laboratories.
